Activity calls are given as the source filed them.
System: Neuregulin-1 EGF-like domain
Experiment: small molecules binding NRG1 EGF domain – biochemical, small-molecule microarray, 635 nm fluorescence, primary screen (AID 1081);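 further: binding of the protein to compounds printed on small-molecule microarray slides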
Conditions: higher = more signal

Structure (SMILES)	composite z-score
[N-]=[N+]=NCc1ccccc1C[C@]1(C(N)=O)N=C(c2ccc(OCCCO)cc2)O[C@H]1c1ccccc1	1.14
C=CCNC(=O)[C@H]1[C@@H]2C(=O)O[C@@H](c3ccccc3)[C@@H](c3ccccc3)N2[C@@H](c2ccc(O)cc2)[C@]12C(=O)Nc1ccc(C#CC3(O)CCCCCC3)cc12	0.718
NCCCCCNC(=O)[C@@H]1C[C@@H]2C(=O)NCC(=O)N2[C@@H]1c1cccc(OCCO)c1	1.34

System: not listed separately
Experiment: FRG1 expression reporter modulators in myotubes – cell-based, C2C12 myotubes, firefly/Renilla luciferase, luminescence, FRG1 inhibition for FSHD, primary screen (AID 1084)
Conditions: FRG1 promoter luciferase, higher = more signal, called active from +8 up or from −8 down

Structure (SMILES)	z-score
COc1cc2c(cc1OC)CN(C(=O)[C@@H]1[C@H]3C(=O)O[C@H](c4ccccc4)[C@H](c4ccccc4)N3[C@H](c3ccc(OCCO)cc3)[C@@]13C(=O)Nc1ccc(C#CC4(O)CCCCCC4)cc13)CC2	-0.921 (inactive)
C=C(/C(=C/C[C@H](OC(C)=O)c1cccc(OCCO)c1)c1cnc2ccccc2c1)C(C)C	-0.127 (inactive)
OCCCC1=CC(c2ccc(CN3CCCC3)cc2)N(Cc2sc3ccccc3c2Cl)CC1 (stereo not given)	-0.475 (inactive)
CCOC(=O)C[C@H]1[C@H](OC(=O)c2ccccc2-c2ccccc2)[C@@H](NC(=O)C2CCCCC2)c2cc(OCCCO)ccc2N1C(=O)Cc1ccc(OC)cc1	0.277 (inactive)
CN1C(=O)C2C=CC(C(O)c3cccc4ccccc34)N(N3CCCCC3)C2C1=O (stereo not given)	1.09 (inactive)
CC1=C([C@H](O)CCc2ccccc2)[C@H](CO)[C@@H]2C(=O)N(C)C(=O)[C@@H]2C1	-0.445 (inactive)
O=C1O[C@@H](c2ccccc2)[C@@H](c2ccccc2)N2[C@@H](c3ccc(OCCO)cc3)[C@]3(C(=O)Nc4ccccc43)[C@@H](C(=O)O)[C@H]12	-0.0089 (inactive)
